Results from PubChem BioAssay AID2783 (National Center for Advancing Translational Sciences (NCATS), 2010).
Records with an inconclusive call do not appear. Calls of active or inactive are those of the source. The call rests on the fitted dose curve; in most records, active means well fitted inhibition curve with a large enough effect in the polarisation, with a control signal flat (not every such curve was filed as active); inconclusive means small, poorly fitted or top-dose-only effect, or effect the other way, or a change in a side signal; inactive means no such curve, though single readings can be large or run the other way; the % refers to the polarisation.

Biological target: Menin (Homo sapiens) (UniProt O00255)
Sequence (O00255 whole entry, looked up): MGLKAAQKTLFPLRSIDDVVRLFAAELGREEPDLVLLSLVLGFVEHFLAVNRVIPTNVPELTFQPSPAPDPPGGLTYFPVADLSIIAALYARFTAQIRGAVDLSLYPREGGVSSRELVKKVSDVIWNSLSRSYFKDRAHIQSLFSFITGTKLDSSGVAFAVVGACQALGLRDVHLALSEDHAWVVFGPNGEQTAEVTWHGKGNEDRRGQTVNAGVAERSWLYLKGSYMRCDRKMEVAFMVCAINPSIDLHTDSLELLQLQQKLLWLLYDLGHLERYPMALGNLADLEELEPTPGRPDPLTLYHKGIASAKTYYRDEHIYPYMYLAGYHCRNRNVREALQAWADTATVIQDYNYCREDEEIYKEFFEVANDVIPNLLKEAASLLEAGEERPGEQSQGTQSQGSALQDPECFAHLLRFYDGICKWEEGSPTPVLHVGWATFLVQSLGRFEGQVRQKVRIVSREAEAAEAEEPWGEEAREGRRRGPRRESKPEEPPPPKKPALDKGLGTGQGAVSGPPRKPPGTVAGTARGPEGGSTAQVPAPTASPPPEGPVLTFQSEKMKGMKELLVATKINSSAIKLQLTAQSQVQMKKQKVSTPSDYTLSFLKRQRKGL
Assay: Confirmation of Inhibitors Targeting the Menin-MLL Interaction in MLL Related Leukemias: Competition With Fluorescein Labeled MLL-derived Peptide
Settings: Fluorescence polarization, fluorescein-MLL peptide displacement from menin; series mostly up to 100 µM; activity change, negative = inhibition: at the top concentration
From the text: qHTS Assay for Inhibitors Targeting the Menin-MLL Interaction in MLL Related Leukemias
NIH Chemical Genomics Center [NCGC]
NIH Molecular Libraries Probe Centers Network [MLPCN]
Assay Submitter (PI): Jolanta Grembecka, Tomasz Cierpicki, University of Virginia
Translocations of the MLL (Mixed Lineage Leukemia) gene are frequently found in human leukemias affecting both children and adults. Fusion of MLL to one of more than 60 genes results in generation of oncogenic proteins upregulating Hox genes, which are vital to blood cell development. Patients harboring fusion of the MLL gene suffer from aggressive leukemias and respond poorly to available therapies. All of the oncogenic fusion proteins have a preserved N-terminal fragment of MLL that has been identified to interact with menin. It has been recently discovered that association with menin is critical to the leukemogenic activity of the MLL fusion oncoproteins. Selective targeting of the menin-MLL interaction could provide an attractive therapeutic approach to develop novel drugs for MLL-related leukemias. Small molecules blocking the menin-MLL interaction should reverse the oncogenic potential of MLL fusion proteins.
We have developed and optimized a fluorescence polarization-based assay for the identification of Menin-MLL inhibitors. The assay was run employing two different MLL-derived peptides. The present assay uses a 12 amino acid peptide labeled with fluorescein at its N-terminus. This peptide consists of the menin high affinity binding motif from MLL and is potently bound by menin. Another peptide with a mutated sequence, labeled with Texas Red, was used in parallel as a less stringent screen for inhibitors.
The present assay was run to confirm the activity of hits from the primary screen.
The Menin protein, the MLL-wild type (w.t.) derived peptide (N-terminal 12 amino acids), the MLL-derived peptide labeled with Texas Red and the MLL-w.t. peptide labeled with Fluorescein were kindly supplied by laboratory of Dr. Jolanta Grembecka, University of Virginia. All protein and peptide solutions were stored in single use aliquots at -80C. The Eu3+ Cyrptate-conjugated mouse monoclonal antibody anti-6 Histidine (Eu3+-AB) and the Streptavidin-XL665 conjugate (XL665) were purchased from Cisbio International (Bedford, MA). All antibody and XL665 conjugate solution stocks were stored in single use aliquots at -20C. The Buffer components for all assays were purchased from Sigma-Aldrich (St. Louis, MO) and Invitrogen (Carlsbad, CA).
1. FP reaction buffer: 50 mM Tris-HCl pH 7.5, 50 mM NaCl, 1mM DTT.
Before use, 0.05% BSA is added.
2. Menin protein, MLL-w.t. labeled with fluorescein, MLL-mutant peptide labeled with texas red.
Stored in singe use aliquots at -80C.
3. MLL-w.t. unlabeled peptide as positive control: 10 uM final in FP buffer.
1. Prepare Menin at 200 nM, MLL-w.t.-fluorescein at 25 nM, and MLL-mutant-texas red at 50 nM mixture in FP buffer.
2. Prepare Menin at 200 nM, MLL-w.t.-fluorescein at 25 nM, MLL-mutant-texas red at 50 nM, and 10 uM MLL-w.t. unlabeled mixture in FP buffer.
3. Prepare MLL-w.t.-fluorescein at 25 nM and MLL-mutant-texas red at 50 nM mixture in FP buffer.
3. Dispense 4 ul per well of reagent in step 1 in columns 2, 4 - 48 in a black 1536 well plate, dispense 4 ul per well of reagents from steps 2 and 3 in columns 1 and 3 respectively. Incubate plate at ambient for 15 minutes.
4. Transfer 23 nl per well of compound to plate and incubate at ambient for 1 hr.
5. Read fluorescence polarization for each label using the PerkinElmer Envision.
Envision protocol for fluorescein: FITC FP Dual Enh Mirror, Excitation filter 480, Emission filter (1) P-pol 535, Emission filter (2) S-pol 535
Envision protocol for texas red: FP Dual Enh Mirror, Excitation filter 555, Emission filter (1) P-pol 632, Emission filter (2) S-pol 632
On the % scale 0 is the no-effect control and ±100 the full control effect.

Activity change, negative = inhibition, inactive:
Cc1cc2nc(-c3ccc(SCC(=O)Nc4ccc5c(c4)OCCO5)nc3)[nH]c2cc1C 43.2% [at 288 µM]
O=C(NC(=S)Nc1ccccc1)c1cc(-c2ccccc2)nc2ccccc12 -1.95% [at 288 µM]
O=S(=O)(Nc1cccc(-c2cn3cccnc3n2)c1)c1ccccc1 1.3% [at 288 µM]
Cc1[nH]nc(-c2ccc(OCc3cnn(-c4ccccc4)c3)c(C)c2O)c1Oc1ccccc1 -13.3%
O=c1c2ccccc2nc(N/N=C/c2c(O)ccc3ccccc23)n1O 9.5% [at 288 µM]
O=C(N/N=C/c1cn(-c2cccs2)nc1-c1ccccc1)c1ccccc1O 2.11% [at 288 µM]
COc1ccc2nc(NC(=O)CSc3nnc(N)s3)sc2c1 1.97%
Cc1cc2ccccc2nc1SCC(=O)Nc1nc(-c2ccccc2)cs1 17.8% [at 288 µM]
NC(=O)c1cc2ccccc2o/c1=N/NC(=O)c1cccc(F)c1 -12.4%
Oc1ccc(Nc2ncnc3c2oc2ccccc23)cc1 -5.44% [at 288 µM]
CC(=O)c1cccc(OCC(O)CNCC2COc3ccccc3O2)c1 (stereo not given) 0.566%
O=c1cc(O)c2ccccc2n1Cc1ccccc1F -15.9%
CCn1ncc(C(=O)Nc2cc(C)on2)c1C -11.3%
O=C(Nc1ccc(F)c(Cl)c1)c1cc(-c2ccco2)on1 3.78%
CCOc1ccc(NC(=O)c2cccc(OC(=S)N3CCC(C)CC3)c2)cc1 -20.4%
O=S(=O)(NCCc1c[nH]c2ccccc12)c1ccccc1 1.3% [at 288 µM]
CC(=O)N1CCCc2cc(S(=O)(=O)N3CCCC(C(=O)N4CCN(c5ccccc5)CC4)C3)ccc21 (stereo not given) 1.86%
COC(CSc1nc(N)c2c3c(sc2n1)CN(C)CC3)OC -18.1%
O=C(CC(Sc1ccc(Br)cc1)C(=O)O)c1ccc(F)cc1 (stereo not given) 1.87% [at 288 µM]
COc1cccc(OC)c1NC(=O)CN1CCN(C)CC1 -13.1%
O=C(CC(=O)c1ccccc1)Nc1cc(C(F)(F)F)ccc1Cl 2.38%
CCN(CC)c1nc(-c2ccc(C(=O)NN)cc2)nc(-c2ccc(C(=O)NN)cc2)n1 -6.99% [at 288 µM]
O=C(Cn1nc(-c2ccccc2)ccc1=O)N1CCCCC1 2.68% [at 288 µM]
CCOC(=O)N1CCN(C(=O)c2oc3ccc(S(=O)(=O)N(CC)CC)cc3c2C)CC1 -1.38% [at 288 µM]
Cc1cc2ncn(-c3ncnc4sc5c(c34)CCC(C)C5)c2cc1C (stereo not given) -18.4%
CSC[C@@H]1NC(=S)N(c2ccc(C)cc2)C1=O 3.86%
O=C(NC1CCN(c2ncccn2)CC1)c1c(F)cccc1F -2.68% [at 288 µM]
COc1ccc(-c2csc(NC(=O)c3cc(-c4cccs4)nc4ccccc34)n2)c(OC)c1 -10.6%
O=c1oc2c(O)c(O)cc3c(=O)oc4c(O)c(O)cc1c4c23 -10.6%
COc1ccccc1C(=O)Nc1ccccc1SC(=O)c1ccccc1OC 15.3% [at 288 µM]
CN1CCN(CC(=O)c2ccccc2F)CC1 -0.485%
CCCCn1c(SCC(=O)NCc2ccc(OC)c(C(=O)O)c2)nc2cc(S(N)(=O)=O)ccc21 -8.37% [at 288 µM]
C[N+]1(CCNC(=O)/C=N/O)CCCCC1 -18.6%
CCc1ccccc1NC(=O)COc1cccc(-n2cnnn2)c1 -4.06% [at 288 µM]
CN(C)c1ccc(N=Nc2ccc(C(=O)O)cc2)cc1 3.8%
COc1ccc(-c2cc(-c3ccc(C)cc3)n[nH]2)c(O)c1 2.76% [at 288 µM]
CCOc1cc(C(c2c(C)[nH][nH]c2=O)c2c(C)[nH][nH]c2=O)cc(Br)c1OC -2.68% [at 288 µM]
COc1ccc(NC(=O)NC2(C(=O)N3CCOCC3)CCCCC2)cc1 1.56%
COc1ccccc1CNCC(=O)Nc1ccc(C#N)cc1 -3.17% [at 288 µM]
COc1ccc(C)cc1N(C(=O)c1snc(C(N)=O)c1N)C(C(=O)NC1CCCC1)c1ccc(F)cc1 (stereo not given) 8.37% [at 288 µM]
